Experimental data published in PubChem BioAssay AID1220 (Sanford-Burnham Center for Chemical Genomics, 2008).
Out of some 190,000 compounds screened, about 1,300 (0.68%) were called active. No stated cut-off is given here; in the data, active means inhibition above about 50%; inactive means the rest. What follows is part of a selection rich in actives, with near analogues and random picks from the rest.

These compounds were tested against Mannose-6-phosphate isomerase (Homo sapiens) (UniProt P34949) (assay: human PMI inhibitors, high substrate, primary screen, biochemical, fluorescence intensity, high mannose 6-phosphate (AID 1220)). Conditions: recombinant PMI enzyme, coupled fluorescence intensity; at 20 µM; hits give high values.
Mannose-6-phosphate isomerase (Homo sapiens), sequence (P34949 whole entry, looked up): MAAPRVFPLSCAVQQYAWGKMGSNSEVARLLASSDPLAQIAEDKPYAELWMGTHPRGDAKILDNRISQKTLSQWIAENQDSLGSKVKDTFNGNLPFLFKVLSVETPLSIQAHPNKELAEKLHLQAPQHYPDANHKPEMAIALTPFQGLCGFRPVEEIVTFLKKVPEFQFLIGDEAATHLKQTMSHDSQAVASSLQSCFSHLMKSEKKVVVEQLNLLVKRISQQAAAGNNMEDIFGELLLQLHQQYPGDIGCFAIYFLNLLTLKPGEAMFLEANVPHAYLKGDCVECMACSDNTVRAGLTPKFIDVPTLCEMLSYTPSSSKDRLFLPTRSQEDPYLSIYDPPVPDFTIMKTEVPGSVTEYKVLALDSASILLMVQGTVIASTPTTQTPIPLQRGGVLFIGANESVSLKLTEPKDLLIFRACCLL

inhibition, inactive:
CCC(C(=O)OCC(=O)Nc1ccc(OC)cc1OC)c1ccccc1 (stereo not drawn) 10.5%
Cc1ccc(N=C2NC(=O)c3cc([N+](=O)[O-])ccc32)cc1 6.9%
CCOC(=O)C1CCN(c2cc(=O)n(-c3ccccc3Cl)c(=O)[nH]2)CC1 -1.4%
O=C(CSc1nnc(SCc2cccc3ccccc23)s1)Nc1ccc(C(=O)O)cc1 10.4%
Oc1ccc(CN2CCc3ccccc3C2)c2cccnc12 47.9%
COc1ccc(C2CC2/C(=N/OC(=O)c2cccs2)c2ccccc2)cc1 (stereo not drawn) 4.3%
c1ccc(-n2cccc2CNC2CCCCC2)cc1 -4.6%
CC(C)C(=O)N(Cc1ccc(F)cc1)Cc1nc2ccccc2c(=O)[nH]1 4.6%
CCCN1C(=O)/C(=C\C=C2\N(CC)c3ccccc3C2(C)C)SC1=S 18.5%
CC(Sc1nncn1C)C(=O)Nc1nnc(-c2ccccc2)s1 (stereo not drawn) 6%
CO[C@H]1C=CO[C@@]2(C)Oc3c(C)c(O)c4c(O)c(c(C=NN5CCN(C)CC5)c(O)c4c3C2=O)NC(=O)C(C)=CC=C[C@H](C)[C@H](O)[C@@H](C)[C@@H](O)[C@@H](C)[C@H](OC(C)=O)[C@@H]1C 42.7%
O=C(NCc1ccco1)c1cc2nc(C3CC3)cc(C(F)(F)F)n2n1 8.5%
CCOC(=O)N1CCN(C(=O)Nc2ccc3nc(-c4ccccn4)c(-c4ccccn4)nc3c2)CC1 25.7%
CCn1cc(C(=O)NC(=S)Nc2cccc(O)c2)cn1 0.6%
CN(C)/N=C/c1c(O)ccc2ccccc12 26.9%
Cc1cccc(C(=O)NCCN(C)C)c1 3%
Cc1ccsc1/C=C/c1ccc2cccc(O)c2n1 -8.2%
O=C(c1ccncc1)N(c1ccc2oc3c(c2c1)CCCC3)S(=O)(=O)c1cccc([N+](=O)[O-])c1 6%
CC1=C(C)CC(C(=O)N2CCN(Cc3ccccc3)CC2)C(C(=O)O)C1 (stereo not drawn) 9.2%
Nc1cc2c(cc1C(=O)c1ccccc1F)OCCO2 13.3%
CN(C)CC/C=C1\c2ccccc2Sc2ccc(Cl)cc21 -12.5%
Cc1ccc(S(=O)(=O)N2CCOCC2)cc1C(=O)Nc1ccccn1 4.2%
COc1cc(OC)c2c(c1)C(=O)OC2 -32.4%

inhibition, active:
CN(C)c1cccc2c1C(=O)c1ccccc1C2=O 55.7%
COc1ccc(N=Cc2cc(Cc3ccccc3Cl)cc([N+](=O)[O-])c2O)cc1OC 54.9%
O=[N+]([O-])c1cc(-c2ccc(C(=S)N3CCOCC3)o2)ccc1Cl 61%
CCOC(=O)c1sc(NC(=O)c2ccccc2F)c(C(N)=O)c1C 56.6%
Cc1ccc(O)c(N=Cc2cccs2)c1 65.7%
